Bioassay records from PubChem BioAssay.
This excerpt belongs to a sample that is enriched for hits.
DT40 TDP1 no CPT – qHTS for Inhibitors of human tyrosyl-DNA phosphodiesterase 1 (TDP1): qHTS in cells in absence of CPT | DT40 Tdp1-/- hTDP1 cells, no CPT, ATP luminescence, 48 h | Potency, µM (highest dose often 46.2 µM), for the others: at the highest dose activity change, negative = growth inhibition, actives largely listed as inhibitors | 420,000 compounds, 15% hits; note: potency is the fitted concentration of half-maximal effect; nearly all actives have a fitted effect of over 55% in size
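Growth of hTDP1-complemented DT40 Tdp1-knockout cells is measured by ATP luminescence after at least 48 hr compound exposure at 37 °C, with DMSO substituting for the 20 nM CPT used in the parallel screen.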
TDP1 cell CPT – growth inhibition of DT40 Tdp1-/-;hTDP1 cells with camptothecin (screen for TDP1 inhibitors). AID 686979. chicken DT40 Tdp1-/-;hTDP1 cells + 20 nM CPT, ATP luminescence, 48 h. Potency, µM (highest dose often 46.2 µM), inactives show top-dose activity change, negative = growth inhibition, hits mostly inhibitors. 420,000 compounds, 12% hits; note: potency is the fitted concentration of half-maximal effect; nearly all actives have a fitted effect of over 55% in size
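Chicken DT40 Tdp1-/- cells complemented with human TDP1, 400 cells/well, exposed to compounds plus 20 nM camptothecin for at least 48 h at 37 C; viability read as ATP content by CellTiter-Glo luminescence.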
IL-1B inflam inh – inflammasome signaling inhibition, IL-1 beta readout; THP-1 LPS/ATP IL-1B secretion, AlphaLISA, 16 h; hits give low values; activity change, % at 57.5 µM; 360,000 compounds, 4.7% hits; AID 743279; in the data active = activity change below about -50%; inconclusive = mostly about -30% to -49%
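Secreted IL-1B measured by AlphaLISA bead assay after 16 h compound exposure of THP-1 cells; compounds (final up to 57.5 uM) added 1 h before LPS (250 ng/mL) and ATP (1.25 mM) stimulation; lower signal means less secretion.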
HT1080 IDH1KD tx – toxicity to HT-1080 IDH1 knockdown cells (counter line) | HT-1080 IDH1 knockdown viability, ATP luminescence, 48 h | Potency, µM (titrated, usually from 46.1 µM), for inactives: at the highest dose activity, negative = toxicity, usual class: cytotoxic | 360,000 compounds, 2% hits;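 note: potency is the fitted concentration of half-maximal effect; 0% = DMSO wells and -100% = cell-free medium wells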
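Using the IDH1-knockdown HT-1080 line run in the same batch and compound series as the NT line, viability after 48 h at 37 °C was determined by CellTiter-Glo luminescence and expressed as % activity.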
ALOX12 inh – inhibitors of human 12S-lipoxygenase ALOX12; purified 12hLO, xylenol orange hydroperoxide absorbance; 580,000 compounds, 1.1% hits; P18054; Potency, µM (titrated, usually from 108 µM), without a hit: top-dose activity change, negative = inhibition, most hits filed as inhibitors; note: potency is the fitted concentration of half-maximal effect
Target sequence (P18054 whole entry, looked up): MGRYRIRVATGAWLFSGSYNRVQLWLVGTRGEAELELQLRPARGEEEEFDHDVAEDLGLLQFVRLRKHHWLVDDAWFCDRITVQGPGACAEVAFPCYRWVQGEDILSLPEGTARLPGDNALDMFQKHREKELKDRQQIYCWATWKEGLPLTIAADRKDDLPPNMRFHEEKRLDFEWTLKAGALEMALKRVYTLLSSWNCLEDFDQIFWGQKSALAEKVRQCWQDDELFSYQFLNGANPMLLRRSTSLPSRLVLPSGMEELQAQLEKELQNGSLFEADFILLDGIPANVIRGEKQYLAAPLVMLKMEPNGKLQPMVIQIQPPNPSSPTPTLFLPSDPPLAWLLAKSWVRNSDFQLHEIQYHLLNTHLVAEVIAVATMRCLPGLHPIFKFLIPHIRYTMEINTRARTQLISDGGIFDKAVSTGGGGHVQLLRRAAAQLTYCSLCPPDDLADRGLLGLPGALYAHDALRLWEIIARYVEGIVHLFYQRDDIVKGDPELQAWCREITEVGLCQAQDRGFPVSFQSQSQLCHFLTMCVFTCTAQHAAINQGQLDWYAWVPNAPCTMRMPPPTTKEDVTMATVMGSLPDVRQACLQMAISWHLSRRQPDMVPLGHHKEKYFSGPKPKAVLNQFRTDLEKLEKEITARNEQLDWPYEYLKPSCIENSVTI
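Purified human 12hLO (150 nM final) in 25 mM Hepes, 0.01% Triton X-100, pH 7.0 was preincubated 15 min at room temperature with compound. Then 40 uM arachidonic acid was added, 30 min. Hydroperoxide was read by Fe-XO absorbance ratio 573/405 nm.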
HT1080-NT tox – kills 2HG-producing HT-1080-NT fibrosarcoma cells; HT-1080-NT fibrosarcoma viability, CellTiter-Glo ATP luminescence, 48 h; Potency, µM (highest dose often 46.1 µM), without a hit: top-dose activity, negative = less viability, usual class: cytotoxic; 360,000 compounds, 1.6% hits; AID 686970;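 note: NT is the 2HG producing partner of a matched IDH1 knockdown line; potency is the fitted concentration of half-maximal effect; 0% = DMSO-treated cells and -100% = media-only wells without cells; nearly all actives have a fitted effect of over 55% in size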
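Fibrosarcoma NT cells, 750 per well in 5% FBS RPMI, were exposed to compound for 48 hours. Viability: CellTiter-Glo luminescence.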
The depositor's hits bear a star; [ ] = another dose, or the depositor's remark. Unless noted, calls come from the whole dose curve; as a rule, active = well fitted curve in the direction sought with a large enough effect; inconclusive = small, poorly fitted or top-dose-only effect, or another doubt; inactive = no such curve, though single readings can be large; an effect the other way counts as inactive or inconclusive. Unless noted, % is set by controls: 0 for no effect and ±100 for the full control effect.

`COc1ccc2c(c1)[nH]c1c(Cl)ncnc12` gave DT40 TDP1 no CPT inconclusive, TDP1 cell CPT inconclusive, IL-1B inflam inh -95*, HT1080 IDH1KD tx 9%, ALOX12 inh -5% and HT1080-NT tox 5%.
Screening CC(C)(C)c1ccc(OCCCC(=O)Nc2nnc(C3CC3)s2)cc1 returned DT40 TDP1 no CPT 10µM*, TDP1 cell CPT inconclusive, IL-1B inflam inh 22, HT1080 IDH1KD tx -8%, ALOX12 inh 0% and HT1080-NT tox -1%.
For CC(C)(C)OC(=O)N1CCC(c2c(C(=O)NCc3cccs3)cnn2-c2ccc(F)cc2F)CC1 the results were DT40 TDP1 no CPT inconclusive, TDP1 cell CPT inconclusive and ALOX12 inh -8%.
O=C(O)CN(Cc1ccc(Br)cc1)S(=O)(=O)c1ccc(Cl)cc1 was read as ALOX12 inh -17%.
For COc1ccc(C(=O)N2CCC(n3cc(-c4nc(C5CC5)no4)nn3)C2)cc1F (stereo not drawn) the results were ALOX12 inh 25%.
Cc1cc(C(=O)CSc2nc3ccc(Cl)cc3[nH]2)c(C)n1CC1CCCO1 (stereo not drawn) was read as DT40 TDP1 no CPT 5.8µM*, TDP1 cell CPT 9.2µM*, IL-1B inflam inh -12, HT1080 IDH1KD tx inconclusive, ALOX12 inh -2% and HT1080-NT tox -18%.
For Cc1sc2ncnc(N3CCC(C(=O)Nc4cc(S(C)(=O)=O)ccc4Cl)CC3)c2c1C the results were DT40 TDP1 no CPT 18µM*, TDP1 cell CPT 13µM*, IL-1B inflam inh inconclusive, HT1080 IDH1KD tx -11%, ALOX12 inh 2% and HT1080-NT tox -14%.
Cc1ccc(C(=O)NCCSc2c(C)[nH]c3ccccc23)cc1 was read as ALOX12 inh -5%.
`C/C(=N\N(c1ccccc1)c1ccccc1)c1ccc(O)cc1` gave DT40 TDP1 no CPT -11%, TDP1 cell CPT 5%, IL-1B inflam inh -63*, HT1080 IDH1KD tx inconclusive, ALOX12 inh inconclusive and HT1080-NT tox inconclusive.
For O=C(CCCSc1nc2ccccc2[nH]1)NC1CCCCC1 the results were DT40 TDP1 no CPT 29µM*, TDP1 cell CPT inconclusive, IL-1B inflam inh 7, HT1080 IDH1KD tx -3%, ALOX12 inh -29% and HT1080-NT tox -3%.
Screening CC(c1ccco1)N(C(=O)C12CC3CC(CC(C3)C1)C2)c1ccccn1 (stereo not drawn) returned DT40 TDP1 no CPT inconclusive, TDP1 cell CPT 21µM*, IL-1B inflam inh 2, HT1080 IDH1KD tx 17%, ALOX12 inh inconclusive and HT1080-NT tox 26%.
`Cn1c(=O)c2c(nc(CN3CCN(C(c4ccccc4)c4ccccc4)CC3)n2CCCO)n(C)c1=O` gave DT40 TDP1 no CPT 21µM*, TDP1 cell CPT inconclusive, IL-1B inflam inh -5, HT1080 IDH1KD tx -22%, ALOX12 inh 49% and HT1080-NT tox -4%.
`C/C=C/c1ccc(OCCCCN2CC(C)CC(C)C2)c(OC)c1` (stereo not drawn) gave DT40 TDP1 no CPT inconclusive, TDP1 cell CPT inconclusive, IL-1B inflam inh -70*, HT1080 IDH1KD tx 21µM*, ALOX12 inh inconclusive and HT1080-NT tox 23µM*.
Screening CC1(C(=O)NCCC(F)(F)F)Cc2c(-c3cccc(C(N)=O)c3)ccnc2O1 (stereo not drawn) returned DT40 TDP1 no CPT 0.82µM*, TDP1 cell CPT inconclusive, IL-1B inflam inh -9, HT1080 IDH1KD tx inconclusive, ALOX12 inh -4% and HT1080-NT tox inconclusive.
For CCCCOc1ccc(C(O)(CCN2CCOCC2)c2ccccc2)cc1 (stereo not drawn) the results were DT40 TDP1 no CPT inconclusive, TDP1 cell CPT inconclusive, IL-1B inflam inh 2, HT1080 IDH1KD tx 0%, ALOX12 inh -17% and HT1080-NT tox 1%.
`O=C1/C(=C/c2ccco2)SC(=S)N1CC1CCCO1` (stereo not drawn) gave DT40 TDP1 no CPT -6%, TDP1 cell CPT 3%, HT1080 IDH1KD tx 14%, ALOX12 inh inconclusive and HT1080-NT tox -1%.
For CN1C(=O)c2cccn2CC1CNC(=O)c1cn[nH]c1-c1ccccc1 (stereo not drawn) the results were ALOX12 inh 12%.
Cn1c(=O)oc2cc(S(=O)(=O)N3CCC(C(=O)N4CCN(c5ccccc5F)CC4)CC3)ccc21 was read as DT40 TDP1 no CPT 18µM*, TDP1 cell CPT inconclusive and ALOX12 inh -26%.
Cc1ccc(/C=N/Nc2cc(C)nc(N3CCOCC3)n2)cc1 was read as DT40 TDP1 no CPT inconclusive, TDP1 cell CPT 10%, IL-1B inflam inh -7, HT1080 IDH1KD tx -20%, ALOX12 inh 0% and HT1080-NT tox -17%.
For Oc1ccc2ccccc2c1/C=N/c1nccs1 the results were DT40 TDP1 no CPT -12%, TDP1 cell CPT -19%, IL-1B inflam inh 39, HT1080 IDH1KD tx inconclusive, ALOX12 inh -21% and HT1080-NT tox inconclusive.
Screening CC(C)(C)c1ccc(-c2cc(C[C@H]3CNCC[C@H]3CC(=O)NCCN3CCOCC3)no2)cc1 returned ALOX12 inh -14%.
O=C1C(=C(c2ccccc2)c2ccccc2)Nc2ccccc21 was read as DT40 TDP1 no CPT 15µM*, TDP1 cell CPT 13µM*, IL-1B inflam inh 10, HT1080 IDH1KD tx inconclusive, ALOX12 inh 136% and HT1080-NT tox inconclusive.
For Cc1ccccc1S(=O)(=O)N1C[C@H]2CON(C)[C@H]2C[C@H]1c1cccc(Br)c1 the results were DT40 TDP1 no CPT inconclusive, TDP1 cell CPT -20%, IL-1B inflam inh 2, HT1080 IDH1KD tx 3%, ALOX12 inh 13% and HT1080-NT tox 3%.
For Cc1nn(-c2ccccc2)c(C)c1Cc1ccc(O)cc1 the results were DT40 TDP1 no CPT inconclusive, TDP1 cell CPT inconclusive, IL-1B inflam inh -6, HT1080 IDH1KD tx -3% and HT1080-NT tox -2%.
`Cc1ccc(NC(=O)c2cccc(N3CCCS3(=O)=O)c2)cc1` gave DT40 TDP1 no CPT -13%, TDP1 cell CPT inconclusive and ALOX12 inh -1%.
Screening CCOC(=O)CCCNc1ccc([N+](=O)[O-])cc1[N+](=O)[O-] returned DT40 TDP1 no CPT -1%, TDP1 cell CPT 0%, IL-1B inflam inh 10, HT1080 IDH1KD tx inconclusive, ALOX12 inh 12% and HT1080-NT tox -1%.
Screening COC(=O)c1ccc(NC(=O)CN2CCN(S(=O)(=O)c3ccc(Br)cc3)CC2)cc1 returned DT40 TDP1 no CPT 18µM*, TDP1 cell CPT inconclusive, IL-1B inflam inh 0, HT1080 IDH1KD tx -11%, ALOX12 inh -8% and HT1080-NT tox -14%.
Screening COc1cccc(CNc2nc3cc(C(C)=C(C)C)sc3c(=O)n2C)c1 returned DT40 TDP1 no CPT inconclusive, TDP1 cell CPT 18µM*, IL-1B inflam inh -5, HT1080 IDH1KD tx inconclusive, ALOX12 inh 10µM* and HT1080-NT tox -21%.
